What was measured:
Test in all cases: DAPPL (digital affinity profiling via proximity ligation, sequencing); 10 mM Tris-HCl pH 7.5, 50 mM NaCl, 1 mM DTT, 4% glycerol, room temperature, 30 min; GST-TFs on glutathione beads, 16-mer random dsDNA library, 0.1% formaldehyde crosslink after washing; high values mean tight binding
Details in all cases: protein: recombinant; tags: N-terminal GST; dsDNA, one strand shown
ERF = molecular target: T1, ERF (Homo sapiens, UniProt P50548 1-548)
T1 sequence: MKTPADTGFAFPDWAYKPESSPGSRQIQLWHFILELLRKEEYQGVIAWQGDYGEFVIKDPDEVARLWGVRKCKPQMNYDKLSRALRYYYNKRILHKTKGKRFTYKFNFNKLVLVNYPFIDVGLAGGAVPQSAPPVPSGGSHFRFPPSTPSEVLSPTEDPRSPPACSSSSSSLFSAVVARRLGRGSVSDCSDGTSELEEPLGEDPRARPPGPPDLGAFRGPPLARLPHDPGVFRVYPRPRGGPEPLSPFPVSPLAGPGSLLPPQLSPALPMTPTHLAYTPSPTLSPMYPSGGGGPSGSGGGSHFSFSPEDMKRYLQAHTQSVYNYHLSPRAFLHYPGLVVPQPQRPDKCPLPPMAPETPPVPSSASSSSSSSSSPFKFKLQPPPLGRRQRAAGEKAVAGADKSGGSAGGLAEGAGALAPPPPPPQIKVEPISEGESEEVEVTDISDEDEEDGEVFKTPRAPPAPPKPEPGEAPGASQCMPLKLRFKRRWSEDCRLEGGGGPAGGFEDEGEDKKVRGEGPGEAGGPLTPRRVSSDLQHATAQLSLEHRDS
In short: (§1)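 After expression in yeast as GST fusions, human transcription factors were bound to glutathione beads, DNA-barcoded and mixed with a tag-only sample. The pools were incubated with 200 nmole of a 16-mer random double-stranded DNA library in Tris/NaCl/DTT/glycerol buffer (30 min, room temperature), washed and crosslinked with 0.1% formaldehyde. Proximity ligation with BsaI/T4 ligase ran for 1 h at 37 °C, before PCR amplification and sequencing on an Illumina NextSeq500. Binding signal is a hexamer's read frequency for a factor divided by its frequency for the tag-only sample.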

ETV3L = molecular target: T2, ETV3L (Homo sapiens, UniProt Q6ZN32 1-361)
T2 sequence: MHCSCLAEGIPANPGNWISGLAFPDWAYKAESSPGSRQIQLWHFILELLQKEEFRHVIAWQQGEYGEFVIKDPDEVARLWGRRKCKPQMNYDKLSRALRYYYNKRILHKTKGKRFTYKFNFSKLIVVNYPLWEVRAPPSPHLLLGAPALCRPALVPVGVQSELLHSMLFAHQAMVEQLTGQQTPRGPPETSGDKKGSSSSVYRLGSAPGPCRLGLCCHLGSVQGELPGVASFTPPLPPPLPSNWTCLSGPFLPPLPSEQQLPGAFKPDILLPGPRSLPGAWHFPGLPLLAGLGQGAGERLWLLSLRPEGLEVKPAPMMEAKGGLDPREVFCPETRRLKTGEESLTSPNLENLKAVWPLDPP
In short: as §1

ETS2 = molecular target: T3, ETS2 (Homo sapiens, UniProt P15036 1-469)
T3 sequence: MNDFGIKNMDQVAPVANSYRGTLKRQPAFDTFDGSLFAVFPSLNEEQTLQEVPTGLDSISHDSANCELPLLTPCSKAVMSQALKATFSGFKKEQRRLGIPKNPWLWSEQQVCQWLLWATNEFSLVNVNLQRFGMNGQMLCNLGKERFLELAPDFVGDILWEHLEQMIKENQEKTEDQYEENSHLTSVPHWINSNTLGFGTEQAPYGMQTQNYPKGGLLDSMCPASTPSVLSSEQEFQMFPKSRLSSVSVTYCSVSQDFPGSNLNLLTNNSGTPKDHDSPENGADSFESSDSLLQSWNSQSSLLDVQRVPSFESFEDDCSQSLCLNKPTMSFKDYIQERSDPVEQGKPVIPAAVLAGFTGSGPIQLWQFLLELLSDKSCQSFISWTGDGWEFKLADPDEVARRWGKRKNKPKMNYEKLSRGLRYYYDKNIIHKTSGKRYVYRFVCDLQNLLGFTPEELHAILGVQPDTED
In short: as §1

SPDEF = molecular target: T4, SPDEF (Homo sapiens, UniProt O95238 1-335)
T4 sequence: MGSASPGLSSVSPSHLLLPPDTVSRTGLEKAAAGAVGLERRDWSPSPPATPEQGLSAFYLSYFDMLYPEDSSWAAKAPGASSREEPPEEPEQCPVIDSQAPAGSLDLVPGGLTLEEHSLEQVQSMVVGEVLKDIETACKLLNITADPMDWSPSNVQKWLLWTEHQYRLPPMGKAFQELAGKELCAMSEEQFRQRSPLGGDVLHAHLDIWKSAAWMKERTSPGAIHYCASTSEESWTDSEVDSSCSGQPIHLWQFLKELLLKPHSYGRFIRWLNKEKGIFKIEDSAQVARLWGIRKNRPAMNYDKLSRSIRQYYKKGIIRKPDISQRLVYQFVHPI
In short: as §1

ETV7 = molecular target: T5, ETV7 (Homo sapiens, UniProt Q9Y603 1-341)
T5 sequence: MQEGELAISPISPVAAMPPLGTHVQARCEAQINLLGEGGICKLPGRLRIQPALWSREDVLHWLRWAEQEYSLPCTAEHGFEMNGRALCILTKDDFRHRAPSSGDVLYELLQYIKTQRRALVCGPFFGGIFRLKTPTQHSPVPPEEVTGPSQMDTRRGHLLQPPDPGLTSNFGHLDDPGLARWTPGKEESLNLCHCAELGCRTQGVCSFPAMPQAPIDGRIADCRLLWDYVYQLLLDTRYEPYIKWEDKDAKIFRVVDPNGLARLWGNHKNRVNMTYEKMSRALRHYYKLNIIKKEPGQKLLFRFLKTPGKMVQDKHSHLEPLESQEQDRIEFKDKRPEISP
In short: as §1

ELF5 = molecular target: T6, ELF5 (Homo sapiens, UniProt Q9UKW6-2 1-255)
T6 sequence: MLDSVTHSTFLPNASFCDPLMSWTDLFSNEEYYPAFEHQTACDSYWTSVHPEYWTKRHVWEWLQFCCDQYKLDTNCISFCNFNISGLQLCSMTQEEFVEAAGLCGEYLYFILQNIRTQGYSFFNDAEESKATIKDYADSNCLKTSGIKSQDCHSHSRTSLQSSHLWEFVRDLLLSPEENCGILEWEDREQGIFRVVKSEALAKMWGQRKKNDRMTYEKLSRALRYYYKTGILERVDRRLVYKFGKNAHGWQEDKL
In short: as §1

ETV3 = molecular target: T7, ETV3 (Homo sapiens, UniProt P41162-2 1-143)
T7 sequence: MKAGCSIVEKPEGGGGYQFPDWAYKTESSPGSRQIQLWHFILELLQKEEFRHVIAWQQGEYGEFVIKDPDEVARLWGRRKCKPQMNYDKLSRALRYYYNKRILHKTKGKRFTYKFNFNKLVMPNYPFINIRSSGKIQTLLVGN
In short: as §1

ETV6 = ETV6 (Homo sapiens, UniProt P41212 1-452)
Sequence of ETV6 (P41212 whole entry): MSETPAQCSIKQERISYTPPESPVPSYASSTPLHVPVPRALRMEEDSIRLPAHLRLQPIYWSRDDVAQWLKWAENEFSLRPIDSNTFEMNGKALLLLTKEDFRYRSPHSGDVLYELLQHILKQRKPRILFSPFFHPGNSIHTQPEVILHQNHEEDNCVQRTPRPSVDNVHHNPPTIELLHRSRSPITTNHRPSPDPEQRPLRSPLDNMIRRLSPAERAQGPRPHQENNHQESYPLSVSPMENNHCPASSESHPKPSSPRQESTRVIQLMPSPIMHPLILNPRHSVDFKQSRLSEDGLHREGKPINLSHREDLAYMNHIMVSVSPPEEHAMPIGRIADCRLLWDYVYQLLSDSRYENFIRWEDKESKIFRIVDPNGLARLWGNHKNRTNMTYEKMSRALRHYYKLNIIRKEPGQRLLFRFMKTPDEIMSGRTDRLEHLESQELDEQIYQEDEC
In short: as §1

TATACA
binding signal (ERF): 1.34 fold enrichment (6-mer frequency, TF over GST control) | binding signal (ETV3L): 1.3 fold enrichment (6-mer frequency, TF over GST control) | binding signal (ETS2): 1.37 fold enrichment (6-mer frequency, TF over GST control) | binding signal (SPDEF): 1.44 fold enrichment (6-mer frequency, TF over GST control) | binding signal (ETV7): 1.35 fold enrichment (6-mer frequency, TF over GST control) | binding signal (ELF5): 1.29 fold enrichment (6-mer frequency, TF over GST control) | binding signal (ETV3): 1.31 fold enrichment (6-mer frequency, TF over GST control) | binding signal (ETV6): 1.25 fold enrichment (6-mer frequency, TF over GST control)

GCTTCC
binding signal (ERF): 3.06 fold enrichment (6-mer frequency, TF over GST control) | binding signal (ETV3L): 3.36 fold enrichment (6-mer frequency, TF over GST control) | binding signal (ETS2): 3.56 fold enrichment (6-mer frequency, TF over GST control) | binding signal (SPDEF): 3.67 fold enrichment (6-mer frequency, TF over GST control) | binding signal (ETV7): 3.14 fold enrichment (6-mer frequency, TF over GST control) | binding signal (ELF5): 4.78 fold enrichment (6-mer frequency, TF over GST control) | binding signal (ETV3): 3.8 fold enrichment (6-mer frequency, TF over GST control) | binding signal (ETV6): 4.28 fold enrichment (6-mer frequency, TF over GST control)

ATTTCC
binding signal (ERF): 3.64 fold enrichment (6-mer frequency, TF over GST control) | binding signal (ETV3L): 3.98 fold enrichment (6-mer frequency, TF over GST control) | binding signal (ETS2): 4.24 fold enrichment (6-mer frequency, TF over GST control) | binding signal (SPDEF): 3.68 fold enrichment (6-mer frequency, TF over GST control) | binding signal (ETV7): 3.78 fold enrichment (6-mer frequency, TF over GST control) | binding signal (ELF5): 6.17 fold enrichment (6-mer frequency, TF over GST control) | binding signal (ETV3): 4.45 fold enrichment (6-mer frequency, TF over GST control) | binding signal (ETV6): 4.99 fold enrichment (6-mer frequency, TF over GST control)

TTCGTC
binding signal (ERF): 1.36 fold enrichment (6-mer frequency, TF over GST control) | binding signal (ETV3L): 1.23 fold enrichment (6-mer frequency, TF over GST control) | binding signal (ETS2): 1.31 fold enrichment (6-mer frequency, TF over GST control) | binding signal (SPDEF): 1.29 fold enrichment (6-mer frequency, TF over GST control) | binding signal (ETV7): 1.22 fold enrichment (6-mer frequency, TF over GST control) | binding signal (ELF5): 1.18 fold enrichment (6-mer frequency, TF over GST control) | binding signal (ETV3): 1.31 fold enrichment (6-mer frequency, TF over GST control) | binding signal (ETV6): 1.23 fold enrichment (6-mer frequency, TF over GST control)

ACTCCG
binding signal (ERF): 1.37 fold enrichment (6-mer frequency, TF over GST control) | binding signal (ETV3L): 1.52 fold enrichment (6-mer frequency, TF over GST control) | binding signal (ETS2): 1.46 fold enrichment (6-mer frequency, TF over GST control) | binding signal (SPDEF): 1.59 fold enrichment (6-mer frequency, TF over GST control) | binding signal (ETV7): 1.4 fold enrichment (6-mer frequency, TF over GST control) | binding signal (ELF5): 1.32 fold enrichment (6-mer frequency, TF over GST control) | binding signal (ETV3): 1.51 fold enrichment (6-mer frequency, TF over GST control) | binding signal (ETV6): 1.47 fold enrichment (6-mer frequency, TF over GST control)

AAATTT
binding signal (ERF): 1.43 fold enrichment (6-mer frequency, TF over GST control) | binding signal (ETV3L): 1.4 fold enrichment (6-mer frequency, TF over GST control) | binding signal (ETS2): 1.35 fold enrichment (6-mer frequency, TF over GST control) | binding signal (SPDEF): 1.15 fold enrichment (6-mer frequency, TF over GST control) | binding signal (ETV7): 1.36 fold enrichment (6-mer frequency, TF over GST control) | binding signal (ELF5): 1.43 fold enrichment (6-mer frequency, TF over GST control) | binding signal (ETV3): 1.27 fold enrichment (6-mer frequency, TF over GST control) | binding signal (ETV6): 1.37 fold enrichment (6-mer frequency, TF over GST control)

CTCTGT
binding signal (ERF): 1.5 fold enrichment (6-mer frequency, TF over GST control) | binding signal (ETV3L): 1.33 fold enrichment (6-mer frequency, TF over GST control) | binding signal (ETS2): 1.5 fold enrichment (6-mer frequency, TF over GST control) | binding signal (SPDEF): 1.45 fold enrichment (6-mer frequency, TF over GST control) | binding signal (ETV7): 1.43 fold enrichment (6-mer frequency, TF over GST control) | binding signal (ELF5): 1.37 fold enrichment (6-mer frequency, TF over GST control) | binding signal (ETV3): 1.43 fold enrichment (6-mer frequency, TF over GST control) | binding signal (ETV6): 1.44 fold enrichment (6-mer frequency, TF over GST control)

— publication PMC7862700, “An all-to-all approach to the identification of sequence-specific readers for epigenetic DNA modifications on cytosine”
